Compounds without any hit were thinned out: in the full panel of roughly 83,000, 20% have a hit.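 Plates (96-well) were seeded with cells, treated with compound at one concentration, and incubated for 48 hours before percent growth was determined.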 Values without a mark were called inactive. How the source made its calls: active means growth percent below 10; inactive means the rest.
These compounds were tested on HCT-116 colon (assay: NCI-60 one-dose screen, 48 h (100 = growth as untreated, 0 = no growth, -100 = all killed)). Details: 10 µM unless noted.

| SMILES | growth [%] |
| --- | --- |
| Cn1c(=O)c2[nH]c(SC/C(=N/O)c3ccc(Br)cc3)nc2n(C)c1=O | 28.3 |
| Cc1c2ncccc2nc2[nH]c3ccc(OCCN(C)C)cc3c12 | 12.6 |
| COc1ccc(-c2cc(C(=O)N3N=C(c4ccc(N)cc4)CC3c3ccc(Cl)cc3)c3ccccc3n2)cc1 (stereo not drawn) | 15.6 |
| Cc1oc(-c2ccc(Cl)cc2)nc1C1=NN(C(=O)c2ccncc2)C(c2ccccc2)C1 (stereo not drawn) | 93.8 |
| Nc1cc(C(=O)O)cc(-n2c(O)c(C=C3N=c4ccccc4=N3)sc2=S)c1 | 99.4 |
| Nc1ncnc2c1N=C(c1ccc(F)cc1)CC(c1cccc(Nc3ccnc4cc(Cl)ccc34)c1)N2 (stereo not drawn) | 49.7 |
| CCNC(=O)N1CCc2c(Br)c3c(c(OC)c2C1Cc1ccc(OC)cc1)OCO3 (stereo not drawn) | 20.9 |
| Nc1nc2ccccc2c2c(=O)c3cc(Cl)ccc3sc12 | 88.7 |
| Cc1ccc(S(=O)(=O)c2nc(-c3ccccc3)oc2SCC(N)=O)cc1 | 85.7 |
| CCCN(CCSSCCNc1nc(N(C)O)nc(N(C)O)n1)c1nc(N(C)O)nc(N(C)O)n1 | 41 |
| COc1cc(C=C2C(=O)NC(=S)NC2=O)cc(CN2CCCC2)c1O | 113 |
| Cc1cc(C)c2c(c1)N(C)c1ncnc(-n3c(C)nc4cc(C)ccc43)c1CC2C (stereo not drawn) | 17.4 |
| COC1/C=C/OC2(C)Oc3c(C)c(O)c4c(O)c(c(/C=N/N(c5ccccc5)c5ccccc5)c(O)c4c3C2=O)NC(=O)C(C)=C/C=C/C(C)C(O)C(C)C(O)C(C)C(OC(C)=O)C1C (stereo not drawn) | 38.7 |

— PubChem BioAssay (NCI)
